From PubChem BioAssay
The list is not random: actives were taken first. Their share in the collection is about 1.8%.
PGK inhibitor: blocks T. brucei phosphoglycerate kinase; Potency, µM (highest dose often 57.5 µM), for the others: at the highest dose activity change, negative = inhibition, hits mostly inhibitors; P07378; hit rate 0.043% among 380,000; PGK/GAPDH coupled, Kinase-Glo luminescence, 60 min; note: % is set by controls: 0 for no effect and ±100 for the full control effect; nearly all actives have a fitted effect of over 60% in size
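Luminescent ATP detection (Kinase-Glo Plus) follows a 60-minute room-temperature incubation, with wells lacking PGK as controls. Buffer: 100 mM TEA (pH 7.6), 5 mM MgCl2, 0.01% Tween-20. Coupling enzyme GAPDH (100 nM final) supplies unstable 1,3-BPG in-well.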
Tb PFK inh: blocks T. brucei phosphofructokinase; T. brucei PFK, ADP-Glo luminescence; Potency, µM (top dose mostly 57.5 µM), without a hit: at the highest dose activity, negative = inhibition, actives largely listed as inhibitors; hit rate 0.17% among 330,000; AID 485367;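 note: 0% = uninhibited 1x PFK enzyme wells and -100% = no-enzyme wells; nearly all actives have a fitted effect of over 60% in size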
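PFK 1.25 nM, F6P 0.5 mM, ATP 0.1 mM, 0.1 M TEA pH 8.0, 5 mM MgCl2, 0.01% Tween20, 0.1% BSA; 45 min RT. ADP-Glo readout. qHTS titration up to 57 uM; curves fitted, compounds curve-classed.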
GLP1R cytotox: cytotoxic in the GLP-1 receptor inverse agonist counter-screen. HEK293 cAMP-luciferase reporter cells, luminescence, 24 h. Potency, µM (top dose mostly 38.3 µM), for inactives: at the top dose activity change, negative = inhibition, actives largely listed as inhibitors. hit rate 0.13% among 410,000. AID 624418;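 note: loss of luciferase light is scored as toxicity; % is set by controls: 0 for no effect and ±100 for the full control effect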
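To flag toxic compounds, the library was rerun on cells for 24 hr at 37 deg C and 5% CO2. Viability-linked luminescence was captured 12 min after adding luciferase detection reagent.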
GLP-1R inv ag: GLP-1 receptor (human) inverse agonism. P43220. AID 624417. Potency, µM (top dose mostly 38.3 µM), for the others: at the highest dose activity change, negative = inhibition, hits mostly inhibitors. hit rate 1.6% among 410,000. HEK293 GLP-1R CRE-luciferase, luminescence, 24 h; GLP-1R form is constitutively active; note: % is set by controls: 0 for no effect and ±100 for the full control effect; nearly all actives have a fitted effect of over 55% in size
Target sequence (P43220 whole entry, looked up): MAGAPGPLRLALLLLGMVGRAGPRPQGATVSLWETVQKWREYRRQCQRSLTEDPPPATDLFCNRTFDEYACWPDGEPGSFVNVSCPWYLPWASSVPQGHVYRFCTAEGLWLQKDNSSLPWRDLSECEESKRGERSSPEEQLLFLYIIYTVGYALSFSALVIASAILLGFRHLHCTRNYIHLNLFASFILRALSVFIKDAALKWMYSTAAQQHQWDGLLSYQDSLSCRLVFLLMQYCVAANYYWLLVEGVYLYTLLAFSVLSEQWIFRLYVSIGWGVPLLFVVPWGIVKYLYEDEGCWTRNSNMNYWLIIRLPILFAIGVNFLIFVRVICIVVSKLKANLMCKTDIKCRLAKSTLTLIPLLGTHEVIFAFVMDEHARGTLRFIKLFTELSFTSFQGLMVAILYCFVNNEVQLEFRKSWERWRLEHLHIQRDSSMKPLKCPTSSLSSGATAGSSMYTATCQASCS
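Using stably transfected HEK293 (constitutively active GLP-1R, cAMP-luciferase reporter), compounds were incubated 24 hr and luciferase measured by luminescence.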
Pin1 inh: inhibitors of human Pin1; Q13526; Pin1 FP peptide displacement, HiFluor488, 10 min; Potency, µM (series often up to 115 µM), for the others: at the highest dose activity, negative = inhibition, actives largely listed as inhibitors; hit rate 0.009% among 390,000; AID 504891; active = well fitted inhibition curve with a large enough effect in the polarisation, with a control signal flat, not every such curve was filed as active; inconclusive = small, poorly fitted or top-dose-only effect, or effect the other way, or a change in a side signal; inactive = no such curve, though single readings can be large or run the other way; the % refers to the polarisation; note: % is set by controls: 0 for no effect and ±100 for the full control effect
Target sequence (Q13526 whole entry, looked up): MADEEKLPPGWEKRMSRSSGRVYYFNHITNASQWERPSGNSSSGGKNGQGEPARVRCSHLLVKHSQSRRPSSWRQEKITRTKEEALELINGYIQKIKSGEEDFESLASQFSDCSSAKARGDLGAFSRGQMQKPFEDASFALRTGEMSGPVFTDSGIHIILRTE
GLP1R ag: agonists of human GLP-1 receptor. HEK293 GLP-1R CRE-luciferase, luminescence, 4-6 h; cells express a hypersensitive GLP-1R form. Potency, µM (titrated, usually from 45.6 µM), inactives show at the top dose activation, usual class: activators. hit rate 0.007% among 380,000. AID 624172; note: % of control where 0% means no effect
Numbers without * were called inactive; i = inactive; u = inconclusive; x = not tested or not shown; [ ] = another dose, or the depositor's remark. Unless noted, calls come from the whole dose curve; as a rule, active = well fitted curve in the direction sought with a large enough effect; inconclusive = small, poorly fitted or top-dose-only effect, or another doubt; inactive = no such curve, though single readings can be large; an effect the other way counts as inactive or inconclusive. Potency is the fitted concentration of half-maximal effect.

SMILES | PGK inhibitor | Tb PFK inh | GLP1R cytotox | GLP-1R inv ag | Pin1 inh | GLP1R ag
C[C@]12CC[C@H](N)CC1=CCC1C2CC[C@@]2(C)C1CC[C@@H]2O (stereo partly drawn) | -10.5% | 0.0% | u | u | -0.5% | -0.9%
COc1cccc(C2CC3C(=O)C=CC2N3Cc2ccccc2)c1 (stereo not drawn) | i | -3.4% | -22.4% | u | u | 10.5%
CCN(CC)CCN(C(=O)CCS(=O)(=O)c1ccccc1)c1nc2c(C)cc(C)cc2s1 | -8.7% | 2.0% | u | u | 2.5% | -3.7%
Cc1cc(C)cc(OCC(O)CN2CCC(CN3C(=O)c4cccc5cccc(c45)C3=O)CC2)c1 (stereo not drawn) | -9.2% | 4.3% | u | u | -4.2% | -2.2%
CC(C)c1ccc(NC(=O)C2CCC(CNS(=O)(=O)c3ccc4c(c3)CCCC(=O)N4)CC2)cc1 (stereo not drawn) | 3.6% | x | -13.9% | u | -1.3% | x
C=CCn1cccc(/C=C/C(=O)c2ccc(C(C)(C)C)cc2)c1=S | -7.3% | -0.4% | u | 12.6µM* | 10.9% | -20.7%
O=C(NCc1cccnc1)/C(=C\c1ccc(-c2ccc(Br)cc2)o1)S(=O)(=O)c1ccccc1 | 6.4% | -3.8% | u | 1.78µM* | 24.1% | -39.2%
CN(C)C(Cc1ccccc1)C(=O)c1c[nH]c2ccccc12 (stereo not drawn) | i | -1.9% | 1.4% | 12.6µM* | -8.5% | -4.6%
COc1c(C)cc(C(=O)C2CCCN(Cc3ccccn3)C2)cc1C (stereo not drawn) | -8.7% | 3.1% | u | 2.82µM* | -0.3% | 20.3%
Cc1ccc(NC(=O)C2CCCN2S(=O)(=O)c2ccc3nc(-c4ccccc4)[nH]c3c2)cc1F (stereo not drawn) | -9.2% | x | u | u | 10.4% | x
Cc1ccccc1C(c1ncccc1C)N(C)C(=O)C1CCN(CCOc2ccc(Cl)cc2Cl)CC1 (stereo not drawn) | x | x | 10µM* | u | x | -11.1%
C=C1C(=O)OC2CC1C(O)CC(C)=CCCC(C)=CC(O)CC2C (stereo not drawn) | 3.4% | x | u | 2.24µM* | 3.7% | -11.5%
CN(C)CCN(CC1CCCN(Cc2ccccc2F)C1)C(=O)Cc1ccccc1F (stereo not drawn) | -5.7% | -0.3% | -20.9% | 10µM* | -9.9% | -4.3%
C=C1C(=O)[C@@]23C[C@H]4[C@@H]5[C@@]6(C)CCC[C@@]57[C@@H]2[C@@H](O)[C@@H]1C[C@H]3[C@H]7N4C6 | 10.2% | x | u | 8.91µM* | -0.2% | -11.3%
Clc1ccc([C@@H](OCCN2CCCCC2)c2ccccc2)cc1 | x | x | x | x | x | -4.4%[19.8 µM]
Cc1cc(C)c2c(N)c(C(=O)NCC3CCCCC3)sc2n1 | -2.3% | 0.0% | 91.8% | 55.5% | 7.8% | u
CCc1ccc(-c2nc(CN3CCCC(C(=O)N4CCN(c5cc(Cl)ccc5C)CC4)C3)c(C)o2)cc1 (stereo not drawn) | i | x | u | 4.47µM* | -2.1% | x
O=c1[nH]c(=O)n(-c2ccc(Cl)cc2)c(O)c1C=Nc1ccc(S(=O)(=O)Nc2nccs2)cc1 | -4.1% | -0.1% | -7.5% | 15.2% | 22.1% | -16.1%
O=C(COc1ccc2ccccc2c1)N1CCN(Cc2c[nH]c3ccccc23)CC1 | -3.3% | -3.3% | -32.2% | 11.2µM* | -4.4% | -1.5%
C=CCn1c(O)c(C2=c3ccccc3=NC2=O)sc1=Nc1ccc(O)cc1 | 7.1% | 17.1% | u | u | u | 13.4%
CCN(CCCl)c1cc(CN(C)C)cc(NC(=O)c2ccc(C(=O)Nc3cc(CN(C)C)cc(N(CC)CCCl)c3)cc2)c1 | 4.8% | x | 2.82µM* | u | 2.8% | -9.1%
Cc1cc(OC(=O)c2ccco2)c2c3c(c(=O)oc2c1)CCCC3 | -4.4% | 0.8% | 16.1% | 0.0% | 16.4% | -6.3%
CCC(C)Nc1ccc(NC(C)CC)cc1 (stereo not drawn) | i | 0.4% | u | u | -14.8% | -8.1%
CCOC(=O)C1(CCOc2ccccc2)CCN(Cc2ccccc2OC)CC1 | -2.7% | 1.4% | -19.5% | 8.91µM* | 8.1% | 5.9%
COC(=O)c1cn(Cc2ccc(F)cc2)c2ccccc12 | -4.5% | x | 2.2% | 11.2µM* | x | 15.6%
SMILES | PGK inhibitor | Tb PFK inh | GLP1R cytotox | GLP-1R inv ag | Pin1 inh | GLP1R ag
C[C@@H]1CN([C@@H](C)CO)S(=O)(=O)c2ccc(Br)cc2O[C@H]1CN(C)C(=O)Nc1ccc(C(F)(F)F)cc1 | -7.5% | x | -8.3% | 7.94µM* | x | -0.4%
C[C@H]1[C@@H](OS(=O)(=O)O)C[C@@H]2C[C@H]([C@@H](O)c3cc(=O)[nH]c(=O)[nH]3)NC3=NC[C@H]1N32 | -8.9% | x | x | 2.51µM* | -7.5% | -10.0%
O=C(CN1CCN(C(=O)CNC(=O)c2ccc(-c3ccccc3)cc2)CC1)Nc1ccccc1Cl | 4.2% | x | -29.2% | 10µM* | x | -1.4%
CCOc1ccc(OCC)c(NC(=O)CCn2c(=O)oc3ccccc32)c1 | -5.2% | 1.6% | -2.7% | -0.6% | u | 5.3%
CCOC(=O)C1(CCOc2ccccc2)CCN(Cc2cccc(O)c2)CC1 | i | -1.9% | -17.5% | u | -2.5% | 5.5%
C[C@]12CC[C@H]3[C@@H](CC[C@@]45O[C@@H]4C(=O)C(C#N)C[C@]35C)[C@@H]1CC[C@@H]2O (stereo partly drawn) | x | x | x | x | x | 8.1%
CNCC[C@H](Oc1cccc2ccccc12)c1cccs1 | i | -0.3% | -13.0% | 11.2µM* | -5.0% | -1.3%
CN(Cc1ccccc1)C(=O)c1ccc(NC(=O)C2CCN(C(=O)OC(C)(C)C)CC2)cc1 | -4.3% | 2.9% | 14.1% | 5.01µM* | -5.1% | -0.5%
Cc1ccc(O)c(Cc2cc(C)cc(Cc3cc(C)ccc3O)c2O)c1 | 5.1% | x | u | u | x | -1.1%
Cc1ccc(C(=O)C2CN3CCC2CC3)cc1 (stereo not drawn) | -8.7% | -6.5% | -9.5% | 7.08µM* | -11.5% | 2.1%
CS(=O)(=O)N(Cc1ccccc1)c1ccc(C(=O)Nc2ccc(Cl)cc2)cc1 | -8.7% | x | u | u | 2.8% | x
c1ccc(COc2ncnc3c2ncn3CCCN2CCN(Cc3cccc4ccccc34)CC2)cc1 | -4.8% | x | u | 3.55µM* | x | -6.9%
CC(Cc1ccccc1)NC(=O)Cc1ccc([N+](=O)[O-])cc1 (stereo not drawn) | -2.5% | u | 3.9% | -1.5% | -0.6% | 1.5%
Cn1cc(/C=N/n2cnc3scc(-c4ccccc4)c3c2=O)c2ccccc21 | 2.1% | -0.3% | u | 5.01µM* | 14.9% | -7.5%
O=S(=O)(c1ccc(Cl)c(NC(=S)N/N=C/c2ccc(O)cc2)c1)N1CCOCC1 | -2.6% | 1.4% | 10µM* | u | 5.0% | -60.0%
COC(=O)C1(C(=O)OC)C[C@H](c2ccc(OC)cc2)N(Cc2ccccc2OC)[C@@H]1c1ccccc1 | x | x | 16.0% | u | x | x
C[C@H]1COC(=O)[C@H](Cc2ccc(F)cc2)CC/C=C/C[C@@H](CC(=O)N(CCO)Cc2ccccc2)C(=O)N1 | 2.9% | -5.8% | -0.5% | u | 0.6% | -2.3%
Cc1cc(/C=C2\C(=O)NC(=O)N(Cc3ccccc3)C2=O)c(C)n1-c1ccc(Cl)c(C(=O)O)c1 | 12.6µM* | -11.8% | -15.4% | 11.0% | 39.9% | -1.9%
